Compound activity from PubChem.
A selection: hits, their analogues and other compounds. The true share with any hit is near 3.1%.
Mito fusion yeast: blocks mitochondrial division or promotes mitochondrial fusion; S. cerevisiae fusion-defective mutant growth rescue, CellTiterGlo 48 h; Potency, µM (top dose mostly 46.1 µM), usual class: activators; hit rate 0.23% among 320,000; also: nearly all actives have a fitted effect of over 45% in size
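Growth-rescue viability read-out: after 48 h at the non-permissive 37C in glycerol/ethanol YPEG, yeast mitochondrial fusion mutants are measured by CellTiterGlo luminescence; compounds (23 nl pinned per well) restoring growth score as division inhibitors or fusion activators.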
TrxR1 substrate: rat thioredoxin reductase 1 substrate activity; purified TrxR1 substrate turnover, NADPH consumption readout; Potency, µM (series often up to 114 µM); hit rate 0.01% among 390,000; AID 588456; O89049; also: nearly all actives have a fitted effect of over 50% in size
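Rat TrxR1, dispensed at 90 nM, was prereduced with 400 uM NADPH (final) for 5 min at ~22 deg C, then incubated with compound 15 min before 400 uM selenite. A first-read NADPH fluorescence drop versus no-compound background flagged substrates.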
A549 tox: kills or reduces viability of A549 cells in Nrf2 counter-screen | A549 ARE-Fluc cells, CellTiter-Fluor viability, 18-24 h | Potency, µM (titrated, usually from 46 µM), most hits filed as inhibitors | AID 504648 | hit rate 0.16% among 390,000
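A549 ARE_Fluc cells in 5% FBS OPTI-MEM were exposed to compounds in concentration-response for 18-24 h at 37 deg C. Viability was read by CellTiter-Fluor fluorescence (Ex 405/Em 525) after 30 min, before the luciferase read.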
IDH1 R132H inh: blocks human mutant IDH1 R132H enzyme. O75874. IDH1-R132H enzyme, NADPH consumption, diaphorase/resazurin fluorescence. Potency, µM (top dose mostly 76.6 µM), hits mostly inhibitors. hit rate 0.093% among 390,000; also: nearly all actives have a fitted effect of over 65% in size
Target sequence (O75874 whole entry R132H, stated change not applied): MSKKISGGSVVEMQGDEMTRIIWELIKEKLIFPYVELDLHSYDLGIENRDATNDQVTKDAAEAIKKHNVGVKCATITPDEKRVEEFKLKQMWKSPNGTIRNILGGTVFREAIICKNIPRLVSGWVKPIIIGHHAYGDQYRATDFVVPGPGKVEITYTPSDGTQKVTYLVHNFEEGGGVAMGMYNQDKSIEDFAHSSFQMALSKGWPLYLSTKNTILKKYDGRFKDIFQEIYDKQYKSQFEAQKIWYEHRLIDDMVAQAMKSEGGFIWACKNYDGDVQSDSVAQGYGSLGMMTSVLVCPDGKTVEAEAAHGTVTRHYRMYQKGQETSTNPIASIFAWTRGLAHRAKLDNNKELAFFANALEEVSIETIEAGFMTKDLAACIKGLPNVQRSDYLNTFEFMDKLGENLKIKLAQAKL
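IDH1-R132H (0.5 ug/mL) preincubated 30 min with compound, then NADPH (0.016 mM) and alpha-KG (2 mM) added; 80 min at RT, pH 7.5. Remaining NADPH coupled via diaphorase/resazurin to fluorescence (540/590 nm); concentration-response curves normalized to no-enzyme control.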
rTrxR1 inhibitor: blocks rat thioredoxin reductase 1; Potency, µM (highest dose often 114 µM), usual class: inhibitors; AID 588453; recombinant rTrxR1, NADPH fluorescence consumption, selenite substrate; hit rate 1% among 390,000; also: nearly all actives have a fitted effect of over 65% in size
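Rat TrxR1 (90 nM in the dispensed reagent) was pre-reduced with 400 uM NADPH for 5 min at room temperature, then incubated with compound for 15 min. After 400 uM selenite was added, NADPH fluorescence (Ex 340/Em 450 nm) was followed for 8 min.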
Nrf2 inh: inhibitors of Nrf2 signaling; Potency, µM (series often up to 46 µM), actives largely listed as inhibitors; A549 ARE-Fluc reporter, luciferase luminescence, 18-24 h; hit rate 2.1% among 360,000; also: nearly all actives have a fitted effect of over 60% in size
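Concentration-response testing used A549 ARE_Fluc cells at 5000 cells/well. Following an 18-24 h compound incubation, viability was read by fluorescence (Ex 405/Em 525) and luciferase output by luminescence.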
A number is an active result; i = inactive; ? = inconclusive; nt = no result given; [ ] = another dose, or the depositor's remark. Calls follow the shape of the dose curve; as a rule, active = well fitted curve in the direction sought with a large enough effect; inconclusive = small, poorly fitted or top-dose-only effect, or another doubt; inactive = no such curve, though single readings can be large; an effect the other way counts as inactive or inconclusive.

SMILES	Mito fusion yeast	TrxR1 substrate	A549 tox	IDH1 R132H inh	rTrxR1 inhibitor	Nrf2 inh
COc1ccc2c(c1)c(CC(=O)Nc1ccc(C(C)=O)cc1)c(C)n2C(=O)c1ccc(Cl)cc1	i	i	?	i	i	23.1µM
CCc1cccc(C)c1NC(=O)CSc1nnc(-c2cc3cc(Br)ccc3o2)n1CC	i	i	?	i	i	16.4µM
CCCCCN1C(C(=O)c2ccccc2)=C(NC(C)=O)c2ccccc2S1(=O)=O	nt	i	?	i	i	?
CCc1ccc(S(=O)(=O)Nc2cccc(-c3ccc(N4CCCCC4)nn3)c2)s1	nt	i	i	i	i	nt
COc1ccc(C(=O)C2C(=O)C(=O)N(Cc3ccco3)C2c2cccs2)cc1 (centres undefined)	nt	i	i	nt	45µM	i
CC(=O)Nc1ccc(S(=O)(=O)N2CCCC(C(=O)N3CCN(c4ccccc4)CC3)C2)cc1 (centres undefined)	i	i	i	i	i	?
COc1ccc(C)cc1-n1c(SCC(=O)NCc2ccco2)nc2c([nH]c3ccccc32)c1=O	nt	i	i	i	i	nt
CCOC(=O)C1CCCN(C(=O)c2ccccc2NC(=O)c2nsc3ccccc23)C1 (centres undefined)	nt	i	i	i	i	nt
O=C1CCCC(=O)N1c1ccc(O)cc1	i	i	?	i	i	i
CN(Cc1ccccc1)c1nc(-c2ccc([N+](=O)[O-])cc2)nc2ccccc12	i	i	i	i	i	?
COc1ccc(C(=O)CSc2nnc(-c3ccco3)n2C)cc1	i	i	i	i	?	i
Cc1ccc(NC(=O)c2nc(S(=O)(=O)Cc3ccccc3F)ncc2Cl)cc1	nt	i	nt	nt	2.8µM	nt
COc1ccccc1CCN1COc2c(cc3c(C)c(C)c(=O)oc3c2C)C1	nt	i	i	i	89.1µM	?
CCOc1ccc(OCC)c(NC(=O)CSc2nc3ccccc3c(=O)n2C)c1	i	i	i	i	i	10.3µM
CN(CCCC1CCCC1)C(=O)CC1C(=O)NCCN1Cc1cccc(F)c1F (centres undefined)	i	i	i	i	39.8µM	i
O=[N+]([O-])c1ccc(O)c2ncccc12	?	?	13µM	i	?	3.7µM
CCCCc1c(C)c(C#N)c2[nH]c3ccccc3n2c1=O	i	i	?	i	i	18µM
CCOc1cc(/C=C2/C(=O)ON=C2C)ccc1OCc1ccc(F)cc1	i	i	i	i	?	i
O=C(OCc1c(-c2ccccc2)ncc2ccccc12)c1ccc(Br)cc1	i	i	i	i	i	15µM
COc1cc(OC)cc(C2=Nn3c(nnc3-c3ccccc3O)SC2)c1	nt	nt	i	nt	nt	?
CCCCN1CC[C@H]2C=CC[C@@H](C(=O)NCc3cccnc3)[C@H]2C1=O	nt	i	nt	nt	i	nt
COc1cc(SC)ccc1C(=O)Nc1nc2ccccc2[nH]1	i	i	i	i	i	1.6µM
Cc1ccc(NC(=O)c2ccc(S(=O)(=O)NCc3ccco3)cc2)cc1	i	i	i	i	i	?
CCCN(C(=O)c1cc2c(=O)n(CC)c3ccccc3c2s1)c1ccccc1F	nt	i	i	i	i	i
Nc1ncc(Br)cc1S(=O)(=O)NCCC(=O)N1CCN(c2ncccn2)CC1	i	i	i	i	i	18µM
SMILES	Mito fusion yeast	TrxR1 substrate	A549 tox	IDH1 R132H inh	rTrxR1 inhibitor	Nrf2 inh
O=C(c1ccccc1)C1CN(Cc2ccccc2)CCC1(O)c1ccccc1 (centres undefined)	i	i	i	i	7.08µM	i
COc1ccc(-n2nnnc2C2CCN(S(=O)(=O)c3ccc(NC(C)=O)cc3)CC2)cc1	nt	i	i	i	i	9.2µM
CCc1ccccc1NC(=O)c1c(NC(=O)c2ccccc2)sc2c1CCCC2	nt	i	i	i	89µM	i
CC(=O)N1c2ccc(S(=O)(=O)NCCc3cccc(C)c3)cc2CC1C (centres undefined)	nt	i	i	i	i	13µM
Cc1ccc(C(=O)NCc2ccco2)cc1S(=O)(=O)N1CCCCC1	i	i	i	i	?	i
O=[N+]([O-])c1cc(-c2ncccn2)c([N+](=O)[O-])s1	i	i	i	i	2µM	i
COc1ccc(OC)c(CN2CCN(C(=O)c3cccc4ccccc34)CC2)c1	i	i	i	i	i	i
NC(=O)CC(NC(=O)c1ccccc1)c1ccc(N2CCC(Cc3ccccc3)CC2)c([N+](=O)[O-])c1 (centres undefined)	i	i	?	i	i	10.3µM
Cc1ccnc2c(Cl)c(Cl)ccc12	nt	i	nt	nt	i	nt
O=S(=O)(c1ccc2nc(-c3ccco3)c(-c3ccco3)nc2c1)N1CCOCC1	i	i	i	i	3.98µM	i
CN(C)CCCNc1c2ccccc2nc2ccccc12	i	i	8.2µM	i	i	8.2µM
COc1ccc(-c2nc(SCC(=O)NC3CCCC3)c(-c3ccccc3)[nH]2)cc1OC	nt	i	i	i	i	i
O=C(O)C1Nc2c(Cl)cc(Cl)cc2C2C=CCC12 (centres undefined)	i	i	i	i	20µM	i
Cc1nnc2n(-c3ccccc3)c(=O)c3c4c(sc3n12)COC(C(C)C)C4 (centres undefined)	i	i	i	i	i	i
CCC(=O)N1c2ccc(S(=O)(=O)NCCc3ccccc3)cc2CC1C (centres undefined)	i	i	i	i	i	23µM
CN(c1ccccc1)S(=O)(=O)CS(=O)(=O)N(C)c1ccccc1	nt	i	i	i	i	i
COc1ccc(Cn2c(=O)[nH]c3cc(C(=O)N4CCN(c5ccccc5F)CC4)ccc3c2=O)cc1	i	i	i	i	i	i
Cc1sc2ncnc(N3CCC(C(=O)NCC(=O)Nc4ccc(F)c(F)c4)CC3)c2c1C	i	i	?	i	i	18µM
